# Inconclusive results are not listed. Where a call stands in place of a potency, no number is given. The source made the active and inactive calls. Calls follow the shape of the dose curve; as a rule, active = well fitted cell-killing curve with a large enough effect in the repeat runs; inconclusive = weak or mixed curves, or effect the other way; inactive = flat fitted curve, though single readings scatter.
# Key:
# [1] = cAMP Responsive Elements (CRE) small molecule antagonists, cell-based qHTS assay: qHTS cell viability counter screen (AID 2060913); conditions: CRE-bla HEK293T viability, CellTiter-Glo luminescence, 5 h; series mostly up to 92.4 µM; also: nearly all actives have a fitted effect of over 40% in size
# Outline: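 Steps: cells plated and held 18 hrs at 37 C/5% CO2; compounds and NKH477 (0.25 uM final) added; 3 hrs incubation; reporter substrate read; CellTiter-Glo added to measure cytotoxicity by luminescence.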
# [2] = cAMP Responsive Elements (CRE) small molecule agonists, cell-based qHTS assay: qHTS cell viability counter screen (AID 2060914); conditions: CRE-bla HEK293T viability, CellTiter-Glo luminescence, 5 h; series mostly up to 92.4 µM; also: nearly all actives have a fitted effect of over 50% in size
# Outline: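 Cytotoxicity was measured as ATP luminescence (CellTiter-Glo, 30 min at room temperature) in the same wells as the CRE-bla FRET read-out. HEK293T CRE-bla cells had 3 h compound exposure at 37C/5% CO2.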
SMILES,Potency [1],Potency [2],"viability change, negative = cytotoxic [1]","activity change, negative = cytotoxicity [2]"
CC(=O)c1cc(C)oc1C,inactive,inactive,–,–
NS(=O)(=O)c1cc2c(cc1C(F)(F)F)NCNS2(=O)=O,inactive,inactive,–,–
O=c1[nH]cnc2c1ncn2[C@@H]1O[C@H](CO)[C@@H](O)[C@H]1O,inactive,inactive,–,–
COc1cc2c(cc1OC)-c1cc(=Nc3c(C)cc(C)cc3C)n(C)c(=O)n1CC2,inactive,inactive,–,–
CC(=O)NCCCS(=O)(=O)O,inactive,inactive,–,–
CCCC1CCCC(=O)O1 (stereo not given),inactive,inactive,–,–
O=C1c2ccccc2C(=O)c2c(O)ccc(O)c21,inactive,inactive,–,–
COCCOCCOCCOCCOC,inactive,inactive,–,–
CCOC(=O)OC(C)OC(=O)[C@@H]1N2C(=O)[C@@H](NC(=O)[C@H](N)c3ccccc3)[C@H]2SC1(C)C (stereo not given in full),inactive,inactive,–,–
CNC[C@H](O)c1cccc(O)c1,inactive,inactive,–,–
O=C(O)/C=C/c1ccc(O)c(O)c1,inactive,inactive,–,–
CC(CCc1ccc2c(c1)OCO2)NN (stereo not given),inactive,inactive,–,–
NCCNC(=O)c1ccc(Cl)cn1,inactive,inactive,–,–
C=C(C)C(=O)OCCCCCCCCCCCCCCCCCC,–,–,12.4% [at 18.9 µM] (inactive),2.15% [at 18.9 µM] (inactive)
C[C@@H](CN1CC(=O)NC(=O)C1)N1CC(=O)NC(=O)C1,inactive,inactive,–,–
CCc1nn(C2CCCCC2)c2cc(C3(C#N)CCC(C(=O)O)CC3)ccc12 (stereo not given),inactive,inactive,–,–
Cc1ccc(O)c(-n2nc3ccccc3n2)c1,inactive,inactive,–,–
CO/N=C(\C(=O)O)c1csc(NC(=O)CCl)n1,inactive,inactive,–,–
N#CC1(c2ccc(F)cc2)CCC(=O)CC1,inactive,inactive,–,–
CN1CCN(C(=O)C2CCCCC2)CC1,inactive,inactive,–,–
Cc1ccsc1/C=C/C1=NCCCN1C,inactive,inactive,–,–
O=C1CCCC1,inactive,inactive,–,–
COCC(C)OC(C)=O (stereo not given),inactive,inactive,–,–
CC(=O)NS(=O)(=O)c1ccc(N)cc1,inactive,inactive,–,–
CCOC(=O)C1=C[C@]2(CC)CCCN3CCc4c(n1c1ccccc41)[C@@H]32,inactive,inactive,–,–

SMILES,Potency [1],Potency [2],"viability change, negative = cytotoxic [1]","activity change, negative = cytotoxicity [2]"
C=C(C)C(=O)OCCCCCC,inactive,inactive,–,–
CCOc1ccc2[nH]cc(C(=O)NCc3ccccc3)c(=O)c2n1,inactive,inactive,–,–
CC1=NN(c2cc(S(=O)(=O)O)ccc2Cl)C(=O)C1N=Nc1ccccc1 (stereo not given),inactive,inactive,–,–
CC(C)NNC(=O)c1ccncc1,inactive,inactive,–,–
COc1cc(C(=O)OC(COCCC(C)C)CN2CCOCC2)cc(OC)c1OC (stereo not given),inactive,inactive,–,–
O=C(OCCOCCOCCOC(=O)c1ccccc1)c1ccccc1,inactive,inactive,–,–
Cc1cc(=O)oc2cc(O[C@@H]3SC[C@@H](O)[C@H](O)[C@H]3O)ccc12,inactive,inactive,–,–
Nc1ccccc1O,inactive,inactive,–,–
C=C(C)C(=O)OCCOCCOC(=O)C(=C)C,inactive,inactive,–,–
CN1C[C@H]2c3ccccc3Oc3ccc(Cl)cc3[C@@H]2C1,inactive,inactive,–,–
CCOCCn1c(C2CCN(CCc3ccc(C(C)(C)C(=O)O)cc3)CC2)nc2ccccc21,inactive,inactive,–,–
CCN(CC)CCNC(=O)c1cc(Cl)c(N)cc1OC,inactive,inactive,–,–
CN(C)[C@@H](CCOc1cccc2ccccc12)c1ccccc1,inactive,inactive,–,–
O=C(OCCCCCCOC(=O)c1ccccc1)c1ccccc1,inactive,inactive,–,–
C=C(C)C(=O)OCCCCCCCCCC,inactive,inactive,–,–
O=C(NN1CCCC1)NS(=O)(=O)c1ccc(Cl)cc1,inactive,inactive,–,–
CC(C)(Cc1c[nH]c2ccccc12)NCC(O)COc1ccccc1C#N (stereo not given),inactive,inactive,–,–
CCCCN(CCN(CCCC)C(=O)N1CCOCC1)C(=O)N1CCOCC1,inactive,inactive,–,–
CC1(C)C(=O)N(Br)C(=O)N1Br,inactive,inactive,–,–
CC(=O)OCC=C(C)C,inactive,inactive,–,–
CC(C)C1=CC2=CC[C@@H]3[C@](C)(CCC[C@@]3(C)C(=O)O)[C@H]2CC1,inactive,inactive,–,–
CC(=O)c1ccccc1,inactive,inactive,–,–
Fc1ccc(C(c2ccc(F)cc2)N2CCN(C/C=C/c3ccccc3)CC2)cc1,inactive,inactive,–,–
C=CC(C)(O)CC/C=C(\C)CC (stereo not given),inactive,inactive,–,–
CCn1cc(C(=O)O)c(=O)c2cc(F)c(N3CCNCC3)cc21,inactive,inactive,–,–

# From PubChem BioAssay (Tox21)
